Activity calls are given as the source filed them.
Tests used:
[1] = test system: Plasmodium falciparum Sir2 (PF13_0152, Sir2A); test: pfSir2 binders on small-molecule microarrays, primary screen, biochemical, small-molecule microarray, 635 nm fluorescence (AID 1098); conditions: small-molecule microarray binding, fluorescence 635 nm; higher = more signal;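 further: score merges spot fluorescence intensity with its signal-to-noise ratio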
[2] = small-molecule microarray binders of probe aDKK1, primary screen, biochemical, biotinylated probe, 635/667 nm fluorescence (AID 1099); conditions: higher = more signal;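 further: score merges 667nm spot fluorescence with signal to noise across triplicate slides; reference of the scale not given here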
[3] = small-molecule microarray binders of probe aCHRDL2, primary screen, biochemical, biotinylated probe, 635/667 nm fluorescence (AID 1100); conditions: higher = more signal
[4] = splicing luciferase reporter signal modulators, primary screen, spliceosome inhibition project, cell-based, HEK293, splice +/- reporter (AID 1101); conditions: luminescence, 24 h, higher = more signal, called active from +8 up or from −8 down;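 further: HEK293 cells carrying a splicing-competent luciferase reporter gene; test concentration not given here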
[5] = biological target: Fibroblast growth factor 10 (Homo sapiens) (UniProt O15520); test: FGF10 binders on small-molecule microarrays, primary screen, biochemical, small-molecule microarray, 635 nm fluorescence (AID 1102); conditions: FGF10 binding, fluorescence 635 nm, higher = more signal
Sequence of Fibroblast growth factor 10 (Homo sapiens) (O15520 whole entry, looked up): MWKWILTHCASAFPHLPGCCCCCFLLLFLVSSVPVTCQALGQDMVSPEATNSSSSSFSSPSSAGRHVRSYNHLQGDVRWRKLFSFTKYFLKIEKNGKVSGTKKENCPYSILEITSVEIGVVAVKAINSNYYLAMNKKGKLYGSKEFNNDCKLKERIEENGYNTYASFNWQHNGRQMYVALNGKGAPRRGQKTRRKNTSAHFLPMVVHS

[6] = test system: glycogen synthase kinase-3 (GSK3A per assay name; protocol says GSK3B); test: GSK3 binders on small-molecule microarrays, primary screen, biochemical, small-molecule microarray, 635 nm fluorescence, GSK3A (AID 1103); conditions: small-molecule microarray binding, fluorescence 635 nm; higher = more signal; further: the record names both GSK3A and GSK3B
[7] = biological target: Epidermal growth factor receptor (Homo sapiens) (UniProt P00533); test: EGFR binders on small-molecule microarrays, primary screen, biochemical, small-molecule microarray, 635 nm fluorescence (AID 1104); conditions: EGFR binding, higher = more signal;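 further: score merges 667 nm emission intensity with spot signal to noise over triplicate slides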
Sequence of Epidermal growth factor receptor (Homo sapiens) (P00533 whole entry, looked up): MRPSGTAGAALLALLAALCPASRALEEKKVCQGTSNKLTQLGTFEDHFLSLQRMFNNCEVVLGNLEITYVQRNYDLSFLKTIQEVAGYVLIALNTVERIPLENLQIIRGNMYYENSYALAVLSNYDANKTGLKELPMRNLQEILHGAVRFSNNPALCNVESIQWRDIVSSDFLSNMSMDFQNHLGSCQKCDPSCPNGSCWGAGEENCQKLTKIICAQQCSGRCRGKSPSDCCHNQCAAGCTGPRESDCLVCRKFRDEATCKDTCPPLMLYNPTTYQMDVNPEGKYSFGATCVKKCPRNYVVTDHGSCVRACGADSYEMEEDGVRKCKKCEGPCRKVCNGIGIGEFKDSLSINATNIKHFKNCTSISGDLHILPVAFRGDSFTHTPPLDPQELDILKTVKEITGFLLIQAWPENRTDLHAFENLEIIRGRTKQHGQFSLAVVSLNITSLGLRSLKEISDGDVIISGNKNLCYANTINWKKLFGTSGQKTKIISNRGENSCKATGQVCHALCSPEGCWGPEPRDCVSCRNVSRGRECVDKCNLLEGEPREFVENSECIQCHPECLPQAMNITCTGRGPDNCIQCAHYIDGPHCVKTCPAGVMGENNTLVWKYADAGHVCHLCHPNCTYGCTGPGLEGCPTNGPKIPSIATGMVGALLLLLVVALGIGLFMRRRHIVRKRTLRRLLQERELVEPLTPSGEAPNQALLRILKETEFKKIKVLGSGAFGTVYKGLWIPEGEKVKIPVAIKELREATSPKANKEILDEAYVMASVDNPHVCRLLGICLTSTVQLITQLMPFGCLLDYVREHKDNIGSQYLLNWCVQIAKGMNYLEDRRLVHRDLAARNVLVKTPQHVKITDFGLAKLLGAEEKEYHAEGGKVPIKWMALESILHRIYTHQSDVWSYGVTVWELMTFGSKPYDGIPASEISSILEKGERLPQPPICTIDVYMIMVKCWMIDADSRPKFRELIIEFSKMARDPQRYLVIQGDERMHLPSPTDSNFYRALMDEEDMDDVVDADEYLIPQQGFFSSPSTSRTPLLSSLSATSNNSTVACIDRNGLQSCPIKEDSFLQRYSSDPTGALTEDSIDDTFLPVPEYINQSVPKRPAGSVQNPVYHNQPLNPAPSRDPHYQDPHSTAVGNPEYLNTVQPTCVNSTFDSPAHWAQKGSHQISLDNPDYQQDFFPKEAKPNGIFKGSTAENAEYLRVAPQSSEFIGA

[8] = biological target: Follistatin-related protein 3 (Homo sapiens) (UniProt O95633); test: FSTL3 binders on small-molecule microarrays, primary screen, biochemical, small-molecule microarray, 635 nm fluorescence (AID 1105); conditions: FSTL3 binding, higher = more signal;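 further: score merges emission near 667 nm and signal to noise per printed spot across three slides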
Sequence of Follistatin-related protein 3 (Homo sapiens) (O95633 whole entry, looked up): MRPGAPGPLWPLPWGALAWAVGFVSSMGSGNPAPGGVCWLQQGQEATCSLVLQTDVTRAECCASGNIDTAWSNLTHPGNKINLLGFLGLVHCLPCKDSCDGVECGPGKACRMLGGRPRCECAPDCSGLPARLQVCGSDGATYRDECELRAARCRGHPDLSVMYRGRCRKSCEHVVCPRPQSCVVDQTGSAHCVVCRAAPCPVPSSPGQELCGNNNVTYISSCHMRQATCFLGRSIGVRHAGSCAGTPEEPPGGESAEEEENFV

[9] = biological target: Dickkopf-related protein 1 (Homo sapiens) (UniProt O94907); test: DKK1 binders on small-molecule microarrays, primary screen, biochemical, small-molecule microarray, 635 nm fluorescence scan (AID 1106); conditions: DKK1 binding, higher = more signal;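 further: score merges emission near 667 nm with signal to noise over three replicate slides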
Sequence of Dickkopf-related protein 1 (Homo sapiens) (O94907 whole entry, looked up): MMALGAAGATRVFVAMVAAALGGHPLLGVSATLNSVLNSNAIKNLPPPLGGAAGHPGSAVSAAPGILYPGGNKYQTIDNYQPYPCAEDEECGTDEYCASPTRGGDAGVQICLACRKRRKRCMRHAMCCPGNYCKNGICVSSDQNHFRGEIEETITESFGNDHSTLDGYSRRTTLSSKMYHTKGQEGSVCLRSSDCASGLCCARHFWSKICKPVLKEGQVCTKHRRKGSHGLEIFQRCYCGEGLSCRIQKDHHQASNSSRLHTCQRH

[10] = test system: Inhibin beta A chain (activin A); test: INHBA (activin A) binders on microarrays, primary screen, biochemical, small-molecule microarray, 635 nm fluorescence scan (AID 1107); conditions: small-molecule microarray binding, higher = more signal;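 further: mouse activin A protein probed at 4.33 µg/mL on printed slides; score merges bound-protein fluorescence near 667 nm with spot signal-to-noise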

Structure (SMILES) | composite z-score [1] | composite z-score [2] | composite z-score [3] | z-score [4] | composite z-score [5] | composite z-score [6] | composite z-score [7] | composite z-score [8] | composite z-score [9] | composite z-score [10]
CCCC[C@@H]1C[C@H]1[C@@H](NC(=O)c1ccco1)c1ccc(C(=O)OC)cc1 | -0.433 | 0.0294 | 0.838 | 0.965 (inactive) | 0.0373 | -1.09 | -0.643 | -0.76 | -0.633 | 0.807
O=C1O[C@@H](c2ccccc2)[C@@H](c2ccccc2)N2[C@@H](c3ccc(OCCO)cc3)[C@]3(C(=O)Nc4ccccc43)[C@@H](C(=O)NC[C@H](O)c3ccccc3)[C@H]12 | 1.17 | 0.189 | 0.2 | -0.203 (inactive) | 0.55 | 0.445 | 0.566 | 0.33 | 0.334 | 0.632
[N-]=[N+]=NCc1ccccc1C[C@]1(C(=O)O)N=C(c2ccc(OCCCO)cc2)O[C@H]1c1ccccc1N=[N+]=[N-] | 1.17 | 0.621 | 0.435 | -3.66 (inactive) | 1.12 | 1.16 | 0.386 | 0.737 | 0.0572 | 0.303
COc1ccc(C(O)C2C=CC3C(=O)N(c4ccccc4)C(=O)C3N2Nc2ccccc2F)cc1OCc1ccccc1 (stereo not given) | 1.21 | 1.21 | 1.08 | 0.249 (inactive) | 0.771 | 0.693 | 0.0115 | 0.711 | -0.633 | 1.35
O=C(NCc1ccc(F)cc1)[C@H]1C[C@H]2C(=O)N[C@@H](Cc3ccccc3)C(=O)N2[C@H]1c1ccc(O)cc1 | 1.06 | -0.103 | 0.105 | -0.41 (inactive) | 0.123 | -0.469 | -0.394 | -0.383 | 0.274 | -0.266
CCCCCCC#C[Si](O[C@H](c1ccccc1)c1cn([C@H](CO)Cc2ccccc2)nn1)(C(C)C)C(C)C | 0.984 | -0.35 | -0.101 | -0.77 (inactive) | 0.629 | 0.166 | -0.525 | -0.25 | -0.15 | -0.33
C=CCOC(=O)[C@H]1[C@@H]2C(=O)O[C@@H](c3ccccc3)[C@@H](c3ccccc3)N2[C@@H](c2ccc(OCCOC(=O)[C@H]3C[C@H]4C(=O)N5CCC[C@H]5C(=O)N4[C@H]3c3ccc(O)cc3)cc2)[C@]12C(=O)Nc1ccc(I)cc12 | 2.09 | 1.76 | 1.42 | -1.93 (inactive) | 1.47 | 1.37 | 0.429 | 1.42 | 1.97 | 1.41
COC(=O)c1c(CC[C@@H](CO)NC(=O)N2CCC[C@H]2Cn2cc(-c3ccccn3)nn2)oc(C(C)=O)c1C(=O)OC | 1.23 | -0.238 | -0.337 | -1.25 (inactive) | 0.0437 | 0.209 | 0.0417 | -0.144 | -0.17 | 0.113
